Source: PubChem BioAssay AID1240 (Sanford-Burnham Center for Chemical Genomics, 2008)
In all, about 50,000 compounds went through this assay and about 800 (1.6%) showed an effect of 50% or more. For the sample, strong results were picked, then their nearest neighbours and some compounds at random.

The compounds below were run against Bcl-2-like protein 10 (Homo sapiens) (UniProt Q9HD36) (assay: TR3 peptide-Bcl-B binding displacers, biochemical primary FP assay, phenotype converters (AID 1240;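 note: 0% = Bcl-B with tracer peptide and DMSO and 100% = tracer peptide lacking Bcl-B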)). Conditions: GST-Bcl-B / FITC-TR3 peptide fluorescence polarization; stronger effect = higher value; compound at 3.75 mg/L.
Sequence of Bcl-2-like protein 10 (Homo sapiens) (Q9HD36 whole entry, looked up): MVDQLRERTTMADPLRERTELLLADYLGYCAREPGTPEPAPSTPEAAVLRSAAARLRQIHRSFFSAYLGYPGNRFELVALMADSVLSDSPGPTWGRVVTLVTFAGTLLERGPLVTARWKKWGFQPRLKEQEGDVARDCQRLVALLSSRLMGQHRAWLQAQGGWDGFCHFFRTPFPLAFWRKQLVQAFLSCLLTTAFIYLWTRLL
Work on `O=C(Nc1ccc2oc(-c3ccccc3)nc2c1)c1ccc(-c2ccc([N+](=O)[O-])cc2)o1` yielded a displacement of 22.1%. `Brc1ccc2c(c1)Nc1nc3nonc3nc1N2` was tested, and the displacement was 3.9%. Compound `CC1=C(C(=O)Nc2ccc(Cl)cc2)C(c2ccc([N+](=O)[O-])cc2)NC(=S)N1` (stereo not drawn) has a displacement of 4.6%. Compound `CCOc1cccc(=O)c2c(C)oc(C)c12` has a displacement of 16.8%. `O=C1/C(=C/c2ccco2)SC(=S)N1c1cccc(C(F)(F)F)c1` was tested, and the displacement was 15.4%. In the case of `O=c1[nH]c(=O)n(-c2ccccc2)c(O)c1C(c1cccnc1)c1c(O)n(-c2ccccc2)c(=O)[nH]c1=O`, the displacement is reported as -5%. For `Cc1ccc(-n2nc3ccc(NC(=O)c4ccco4)cc3n2)cc1`, the displacement was 49.3%. With `CCOC(=O)C1=C(C)N=c2s/c(=C\c3ccc(C(C)=O)cc3)c(=O)n2C1c1ccccc1` (stereo not drawn) the displacement was 76.2%. For `CC(C)NC(=O)COc1ccc(C=C2C(=O)NC(=O)NC2=O)cc1`, the displacement was 1.8%. For `O=C(Cc1ccc(Cl)cc1)Nc1ccc(Cl)cn1`, the displacement was 8.8%. Work on `COc1ccc(-c2csc(/C(C#N)=C/c3ccc(C)o3)n2)cc1OC` yielded a displacement of -31.7%. Compound `Cc1ccc(NC(=O)CN(c2ccc(Oc3ccccc3)cc2)S(C)(=O)=O)cc1` has a displacement of 5.1%. For `O=C(Cn1cc(/C=C2/C(=O)NC(=O)N(c3cccc(F)c3)C2=O)c2ccccc21)Nc1ccccc1`, the displacement was 116%. With `Cn1c(=O)c(-c2ccccc2N)nc2cc3ccccc3cc21` the displacement was 33.6%. For `Cc1ccc(C(=O)N/C(=C/c2ccc(Br)cc2)C(=O)NN)cc1`, the displacement was -31.6%. Compound `COC(=O)c1ccccc1NC(=O)CSc1nnc(-c2cccc(F)c2)n1-c1ccccc1` has a displacement of -1.1%. `COc1ccc(/C=C/C(=O)NC(C)Cc2ccccc2)cc1OC` (stereo not drawn) gave a displacement of -5.6%. `CC(C)C(=O)NC(c1ccc(N(C)C)cc1)c1c(O)ccc2ccccc12` (stereo not drawn) was tested, and the displacement was 6.4%. Compound `Cc1ccc(-c2csc(NC(=O)c3sc4ccccc4c3Cl)n2)c(C)c1` has a displacement of 2.6%. Compound `CCOc1ccc(C(=O)N(C(=O)c2ccc(OCC)cc2)c2ncccc2C)cc1` has a displacement of -0.9%. Work on `O=C(Nc1ccc(O)c(-c2nc3ccccc3o2)c1)c1cc2ccccc2o1` yielded a displacement of -10.8%. `COc1cc(/C=C2/SC(=S)N(c3c(C)n(C)n(-c4ccccc4)c3=O)C2=O)c([N+](=O)[O-])cc1OC` was tested, and the displacement was 61.3%. With `COC(=O)c1ccccc1-c1ccc(/C=C2/SC(=S)N(c3ccccc3)C2=O)o1` the displacement was 70%. `COc1ccc(/C=C2/SC(=S)N(CCc3ccccc3)C2=O)cc1OC` was tested, and the displacement was 105%. For `COc1ccc(/C=C2\SC(=S)N(CC(=O)Nc3ncc(Cc4cccc([N+](=O)[O-])c4)s3)C2=O)cc1OC`, the displacement was 9.7%. Compound `COc1ccccc1OCCOc1ccc(/C=C2/C(=O)NC(=O)N(c3ccccc3C)C2=O)cc1OC` has a displacement of 76.2%. `Cc1cc(C)nc(NS(=O)(=O)c2ccc(N/C=C\C(=O)c3cccs3)cc2)n1` gave a displacement of 78.5%. With `O=c1c2ccccc2nc(/C=C/c2c[nH]c3ccccc23)n1-c1ccc([N+](=O)[O-])cc1` the displacement was -62.9%. With `CCOC(=O)C1=C(O)/C(=C/c2ccc([N+](=O)[O-])cc2)SC1=Nc1ccc(C)cc1` the displacement was -3.1%. Compound `O=C1/C(=C\c2ccc3c(c2)OCO3)SC(=S)N1C1CCS(=O)(=O)C1` (stereo not drawn) has a displacement of 106%. Work on `COc1ccc(C2=C/C(=C/c3ccc(Cl)cc3)C(=O)O2)cc1` yielded a displacement of -4.1%. `CCOC(=O)C1=C(C)N=c2s/c(=C\c3ccc(OC)c(O)c3)c(=O)n2C1c1ccc(Cl)cc1` (stereo not drawn) was tested, and the displacement was -5.3%. Compound `CC(=O)c1cccc(N2C(=O)C3CCCCC3C2=O)c1` (stereo not drawn) has a displacement of -12.9%. `Cc1onc(-c2ccccc2Cl)c1C(=O)Nc1sc(C)c(C)c1C(=O)OC(C)C` was tested, and the displacement was -6.3%. `O=C(NC(=S)Nc1ccc2c(c1)-c1ccccc1C2)c1ccccc1` showed a displacement of 51.9%. Work on `O=C(Nc1ccc(Cl)c(C(F)(F)F)c1)c1cccs1` yielded a displacement of -5.7%. `N#Cc1c(/N=C\c2ccc(N3CCCCC3)c([N+](=O)[O-])c2)sc2c1CCCC2` was tested, and the displacement was -5.3%. Work on `N#C/C(=C\c1ccc(Sc2ccccc2)o1)c1ccccc1` yielded a displacement of -14.9%. In the case of `COc1ccc(CCNC(=O)c2c(Cl)ccc(Cl)c2OC)cc1OC`, the displacement is reported as 57%. With `Fc1cc(F)c(F)c(SCCc2ccncc2)c1F` the displacement was 5.9%. In the case of `COc1cccc(OCCNC(=O)c2cc(OC)c(OC)c(OC)c2)c1`, the displacement is reported as 11.6%. For `COc1ccc(-n2c(O)c(C=NCc3ccc(F)cc3)c(=O)[nH]c2=O)cc1`, the displacement was 12.4%. `CCOc1ccc(/C=C2/SC(NC(C)=O)=NC2=O)cc1OCC` gave a displacement of 54.6%. `CCOC(=O)C1=C(C)N=c2s/c(=C/c3ccc(F)cc3)c(=O)n2C1c1cccc([N+](=O)[O-])c1` (stereo not drawn) was tested, and the displacement was 7.1%. `CCOCCOC(=O)C1=C(C)NC2=C(C(=O)CC(C)(C)C2)C1c1cccc(Cl)c1Cl` (stereo not drawn) showed a displacement of 3.1%. Compound `Cn1c(CNc2ccccc2)nc2ccccc21` has a displacement of -1.3%. Compound `COc1cc(/C=c2\sc3nc4ccccc4n3c2=O)cc(Cl)c1OCCOc1ccc(Br)cc1` has a displacement of -2.9%. With `O=C(Nc1nc(-c2ccc([N+](=O)[O-])cc2)cs1)c1ccc(Cl)cc1` the displacement was 8.7%. `O=c1oc2cc(OCc3ccc(F)cc3)ccc2cc1-c1nc2ccccc2s1` was tested, and the displacement was 52.5%. In the case of `CCOC(=O)c1ccc(NC(=O)CN(c2ccc(Oc3ccccc3)cc2)S(C)(=O)=O)cc1`, the displacement is reported as -2.7%. With `CN1CCN(C(=O)CCN2C(=O)/C(=C/c3cccs3)SC2=S)CC1` the displacement was 0.2%. Compound `O=C(CN(c1ccc(Br)cc1)S(=O)(=O)c1ccccc1)NC1CC2CCC1C2` (stereo not drawn) has a displacement of -0.2%. For `O=C(Nc1nc(-c2ccc(F)cc2)cs1)c1ccccc1[N+](=O)[O-]`, the displacement was 8.9%. `COc1cccc(/C=C2\SC(=S)N(C3CCCCC3)C2=O)c1O` was tested, and the displacement was -3.3%. With `COc1ccc(C(=O)c2c(N)c(C#N)c(C)n2-c2ccccc2)cc1` the displacement was 9.3%. `COc1cc(/C=N/N2C(=O)c3ccccc3C2=O)c([N+](=O)[O-])cc1OC` gave a displacement of -1.8%. For `CCOC(=O)c1c(NC(=O)COc2c(C)cc(C)cc2C)sc(C(=O)Nc2ccccc2)c1C`, the displacement was 13.1%. Work on `COc1ccc(Br)cc1/C=C/C(=O)Nc1ccc(-c2nc3ncccc3o2)cc1` yielded a displacement of -4.5%. `NS(=O)(=O)c1cccc(NC(=O)c2cccs2)c1` gave a displacement of 1.4%. `Clc1ccc(CN2CCN(/N=C\c3ccc(OCc4ccccc4)cc3)CC2)cc1` was tested, and the displacement was -9.5%. `Cc1ccc2nc(-c3ccc(NC(=O)c4ccccc4-c4ccccc4C(=O)O)cc3)sc2c1` showed a displacement of 7.9%. `N#C/C(=C/c1cccc(Cl)c1)c1nc(-c2ccc(Cl)cc2)cs1` showed a displacement of -4.7%. Work on `CCOC(=O)C1=C(C)N=c2s/c(=C\c3ccc(O)c(OC)c3)c(=O)n2C1c1cccc(OC)c1` (stereo not drawn) yielded a displacement of -2.1%. For `CC(=O)Nc1ccc(S(=O)(=O)Nc2cccc(C)c2C)cc1`, the displacement was 12.9%. `O=C(O)CCC(=O)N1N=C(c2cccs2)CC1c1ccccc1Cl` (stereo not drawn) was tested, and the displacement was -8.4%. `Cc1ccc(-n2c(C)cc(C=C3C(=O)NC(=S)NC3=O)c2C)cc1C` was tested, and the displacement was 0.1%. With `O=C(Nc1ccc(Cl)c(Cl)c1)C(c1ccccc1)c1ccccc1` the displacement was 15.4%. In the case of `Cc1ccc(OCC(=O)N/N=C\c2ccc(-c3ccc([N+](=O)[O-])cc3)o2)cc1`, the displacement is reported as 116%. With `CN(C)/C(=N\S(=O)(=O)c1ccc(Br)cc1)c1ccccc1` the displacement was 96.8%. Work on `CC(=O)NC1=NC(=O)/C(=C\c2cccc(F)c2)S1` yielded a displacement of -29.1%. `O=C(CSc1nc2ccccc2s1)c1ccc2ccccc2c1` was tested, and the displacement was 11.9%. With `O=C(c1cccnc1)N(Cc1ccccc1)Cc1ccccc1` the displacement was 6%. `COCCOC(=O)c1c(C)oc2ccc(OCc3c(F)c(F)c(F)c(F)c3F)cc12` gave a displacement of 10.8%. Compound `COc1ccccc1/C=C1\SC(=S)N(CCC(=O)NNC(=O)c2ccccc2O)C1=O` has a displacement of 14.7%. Work on `O=c1c2ccccc2nc(/C=C/c2cccc([N+](=O)[O-])c2)n1Cc1ccccc1` yielded a displacement of 12.9%. `O=c1[nH]c(=O)n(-c2ccc(Cl)cc2)c(O)c1C=Nc1cccc(F)c1` was tested, and the displacement was 10%. Compound `CSc1ccc(/C=N\NC(=O)COc2ccc(C)cc2)cc1` has a displacement of 11.8%. For `COCCOC(=O)c1c(C)oc2ccc(OCc3c(F)cccc3Cl)cc12`, the displacement was 6.9%. `CC(C)C(=O)Nc1ccc(I)cc1Cl` gave a displacement of 11.1%. `Cc1ccc(N2C(=O)NC(=O)/C(=C\c3ccc(-c4cccc([N+](=O)[O-])c4)o3)C2=O)cc1` gave a displacement of -5.9%. `O=C(NC(=S)Nc1ccc(N2CCCCC2)c(Cl)c1)c1ccco1` gave a displacement of -7.1%. For `N#C/C(=C\c1cn(CC(=O)Nc2ccccc2)c2ccccc12)C(=O)NCc1ccccc1`, the displacement was 61.2%. `CCc1ccccc1OCCCNC(C)(C)C` was tested, and the displacement was 1.5%. Work on `COc1cc(/C=c2\sc3nc4ccccc4n3c2=O)cc(Cl)c1OCc1ccccc1Cl` yielded a displacement of 2.3%. `Cc1cc(/C=N/O)c(C)n1-c1ccc(F)cc1` gave a displacement of 12.6%. `O=C(COc1ccc(Cl)cc1Cl)Nc1ccc(Br)c(Cl)c1` gave a displacement of -5.5%. Compound `Cc1ccc(-c2ccc(OCC(=O)N3CCCc4ccccc43)cc2)cc1` has a displacement of 59.3%. Work on `CC1(C)CC(=O)C(Sc2ccc([N+](=O)[O-])cc2)=C(O)C1` yielded a displacement of 17%. Compound `CSc1nc2sc3c(c2c(=O)[nH]1)CCCC3` has a displacement of 6.2%. With `CC(=O)N(CCC1(Cc2ccccc2)CCOC(C)(C)C1)Cc1ccccc1` (stereo not drawn) the displacement was 7.8%. For `CN(C)CCNC(=O)/C(=N\O)c1ccccn1`, the displacement was 15.9%. `COc1cc(/C=C2/SC(=S)N(Cc3ccccc3)C2=O)cc(Cl)c1OCc1ccccc1` was tested, and the displacement was 12.4%. With `COc1cc(/C=C2\C=C(c3ccc(Cl)cc3)OC2=O)cc(Br)c1OC` the displacement was -9.5%. Compound `COc1ccccc1NC(=O)c1ccc(Oc2ccc(C(=O)Nc3ccccc3OC)cc2)cc1` has a displacement of -1.8%. Compound `O=C1C(=Cc2ccc(Sc3ccccc3)o2)C(=O)c2ccccc21` has a displacement of 163%. `O=C1CC(Nc2ccc(F)cc2)C(=O)N1c1ccccc1C(F)(F)F` (stereo not drawn) gave a displacement of 1.1%. Work on `COc1ccc(N2C(=O)/C(=C/c3ccc(-c4ccc(C(=O)O)cc4)o3)C(=O)NC2=S)cc1` yielded a displacement of -28.2%. Work on `Cn1c(=O)c(N)c2c3c(c(Br)ccc31)C(=O)c1ccccc1-2` yielded a displacement of 159%. `COc1ccccc1/C=c1/sc2nc(-c3ccc(Cl)cc3Cl)nn2c1=O` showed a displacement of 7.3%. For `CC(=O)Nc1cccc(NS(=O)(=O)c2ccccc2)c1`, the displacement was 9.1%. For `CC1(O)c2ccccc2C(=O)N1Cc1ccccc1` (stereo not drawn), the displacement was 12.6%. In the case of `CCOc1cccc(-c2cc(C(=O)Nc3nnc(C)s3)c3ccccc3n2)c1`, the displacement is reported as 135%. `O=C1NC(=O)N(c2ccc(Cl)cc2)C(=O)/C1=C/c1ccsc1` was tested, and the displacement was -24.1%. In the case of `O=C(COc1ccc(Cl)cc1)Nc1ccc2c(c1)Cc1ccccc1-2`, the displacement is reported as 5.4%. For `O=C(Nc1c(C(=O)Nc2cccc(Cl)c2)cnn1-c1ccccc1)c1ccccc1Cl`, the displacement was 83%. `Cc1ccc(C)c(NC(=O)C2C3C4CCC(C4)C23)c1` (stereo not drawn) was tested, and the displacement was -7.2%. Compound `COc1ccc(/C=C/C(=O)Nc2ccc(Br)cc2C(=O)c2cc(OC)c(OC)c(OC)c2)cc1OC` has a displacement of 1.6%. `CC1=C(C(=O)OC(C)C)C(c2ccc(Cl)c(Cl)c2)N2C(=O)CCSC2=N1` (stereo not drawn) showed a displacement of 15.3%.
